The values that follow come from publication PMC7862700, “An all-to-all approach to the identification of sequence-specific readers for epigenetic DNA modifications on cytosine”.

Holding throughout (assay): DAPPL (digital affinity profiling via proximity ligation, sequencing); 10 mM Tris-HCl pH 7.5, 50 mM NaCl, 1 mM DTT, 4% glycerol, room temperature, 30 min; GST-TFs on glutathione beads, 16-mer random dsDNA library, 0.1% formaldehyde crosslink after washing; high values mean tight binding
Common to all, as to settings: protein: recombinant; tags: N-terminal GST; dsDNA, one strand shown

One assay addresses T1, FLI1 (Homo sapiens, UniProt Q01543 1-452).
T1 sequence: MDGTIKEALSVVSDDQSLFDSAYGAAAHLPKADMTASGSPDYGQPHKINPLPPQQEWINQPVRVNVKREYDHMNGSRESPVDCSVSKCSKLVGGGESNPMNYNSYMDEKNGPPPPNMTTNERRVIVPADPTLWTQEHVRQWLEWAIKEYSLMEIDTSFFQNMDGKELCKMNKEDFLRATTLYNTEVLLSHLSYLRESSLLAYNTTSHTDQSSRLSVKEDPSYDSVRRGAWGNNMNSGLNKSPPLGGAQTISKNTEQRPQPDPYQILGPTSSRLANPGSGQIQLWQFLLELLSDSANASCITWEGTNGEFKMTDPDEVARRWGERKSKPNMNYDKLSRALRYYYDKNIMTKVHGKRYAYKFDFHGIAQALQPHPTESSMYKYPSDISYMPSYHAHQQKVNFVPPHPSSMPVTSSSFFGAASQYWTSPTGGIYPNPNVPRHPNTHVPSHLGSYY
The essentials: (§1)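 The binding signal reported is, for every hexamer, its read frequency for a factor over its read frequency for the tag-only sample. Reads came from pools of yeast-expressed, GST-fused human transcription factors on glutathione beads, barcoded with DNA and mixed with that sample, which were incubated with 200 nmole of a random double-stranded 16-mer DNA library in Tris/NaCl/DTT/glycerol buffer at room temperature for 30 min. After washing, the pools were crosslinked with 0.1% formaldehyde, proximity-ligated with BsaI/T4 ligase for 1 h at 37 °C, PCR-amplified and sequenced on an Illumina NextSeq500.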

A further assay addresses T2, ELK1 (Homo sapiens, UniProt P19419 1-428).
T2 sequence: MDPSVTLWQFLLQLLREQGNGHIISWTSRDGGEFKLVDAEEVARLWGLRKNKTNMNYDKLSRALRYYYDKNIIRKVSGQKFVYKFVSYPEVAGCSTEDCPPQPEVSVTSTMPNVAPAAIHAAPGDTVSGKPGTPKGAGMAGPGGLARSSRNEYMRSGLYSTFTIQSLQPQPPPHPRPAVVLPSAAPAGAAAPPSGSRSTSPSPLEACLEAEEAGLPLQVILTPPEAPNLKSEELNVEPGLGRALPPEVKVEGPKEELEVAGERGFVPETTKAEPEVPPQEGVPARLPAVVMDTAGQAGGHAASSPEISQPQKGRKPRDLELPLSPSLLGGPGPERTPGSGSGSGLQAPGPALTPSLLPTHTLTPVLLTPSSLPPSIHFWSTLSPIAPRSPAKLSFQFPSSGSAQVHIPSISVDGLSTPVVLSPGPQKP
The procedure, abridged:
as §1

In the next assay the target is T3, GABPA (Homo sapiens, UniProt Q06546 1-454).
T3 sequence: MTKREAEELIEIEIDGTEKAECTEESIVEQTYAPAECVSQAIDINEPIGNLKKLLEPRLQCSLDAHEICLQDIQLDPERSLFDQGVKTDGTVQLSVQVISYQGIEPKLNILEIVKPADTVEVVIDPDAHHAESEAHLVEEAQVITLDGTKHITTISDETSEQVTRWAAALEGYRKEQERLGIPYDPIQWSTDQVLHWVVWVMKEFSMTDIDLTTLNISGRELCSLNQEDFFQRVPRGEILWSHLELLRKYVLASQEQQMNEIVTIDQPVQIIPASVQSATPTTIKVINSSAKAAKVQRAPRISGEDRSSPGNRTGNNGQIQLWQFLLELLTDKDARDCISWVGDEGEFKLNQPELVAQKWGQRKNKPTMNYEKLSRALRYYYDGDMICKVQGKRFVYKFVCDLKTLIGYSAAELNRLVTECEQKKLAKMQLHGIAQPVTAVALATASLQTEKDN
The essentials: as §1

For the next assay, the target named is T4, ERG (Homo sapiens, UniProt P11308 1-479).
T4 sequence: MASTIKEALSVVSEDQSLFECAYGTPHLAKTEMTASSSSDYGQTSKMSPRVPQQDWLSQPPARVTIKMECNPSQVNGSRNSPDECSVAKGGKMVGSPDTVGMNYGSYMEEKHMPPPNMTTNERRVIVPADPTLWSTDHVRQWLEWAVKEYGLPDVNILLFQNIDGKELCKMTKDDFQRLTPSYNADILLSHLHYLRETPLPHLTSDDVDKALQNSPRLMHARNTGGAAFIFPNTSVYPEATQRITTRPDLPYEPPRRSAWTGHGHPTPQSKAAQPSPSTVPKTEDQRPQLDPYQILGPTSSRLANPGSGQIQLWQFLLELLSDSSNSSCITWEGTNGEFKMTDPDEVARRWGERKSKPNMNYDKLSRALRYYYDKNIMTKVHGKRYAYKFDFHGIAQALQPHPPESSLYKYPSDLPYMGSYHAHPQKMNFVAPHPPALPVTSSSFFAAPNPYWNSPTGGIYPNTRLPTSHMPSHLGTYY
The procedure, abridged: as §1

For another assay, the target named is ELF1 (Homo sapiens, UniProt P32519 1-619). The essentials:
as §1

The next assay has as its target T5, EHF (Homo sapiens, UniProt Q9NZC4 1-300).
T5 sequence: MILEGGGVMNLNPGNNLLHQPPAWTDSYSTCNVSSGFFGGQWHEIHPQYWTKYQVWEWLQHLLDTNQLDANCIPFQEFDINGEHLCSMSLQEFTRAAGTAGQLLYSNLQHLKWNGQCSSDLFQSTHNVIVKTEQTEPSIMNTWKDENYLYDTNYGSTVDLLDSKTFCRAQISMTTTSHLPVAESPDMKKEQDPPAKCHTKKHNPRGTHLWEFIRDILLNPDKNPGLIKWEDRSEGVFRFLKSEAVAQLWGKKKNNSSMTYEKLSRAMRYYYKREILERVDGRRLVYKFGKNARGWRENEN
The essentials:
as §1

Another assay has as its target SPI1 (Homo sapiens, UniProt P17947 1-270). The essentials:
as §1

The target in the next assay is SPIB (Homo sapiens, UniProt Q01892 1-262). The procedure, abridged:
as §1

Another assay deals with T6, ELK3 (Homo sapiens, UniProt P41970 1-407).
T6 sequence: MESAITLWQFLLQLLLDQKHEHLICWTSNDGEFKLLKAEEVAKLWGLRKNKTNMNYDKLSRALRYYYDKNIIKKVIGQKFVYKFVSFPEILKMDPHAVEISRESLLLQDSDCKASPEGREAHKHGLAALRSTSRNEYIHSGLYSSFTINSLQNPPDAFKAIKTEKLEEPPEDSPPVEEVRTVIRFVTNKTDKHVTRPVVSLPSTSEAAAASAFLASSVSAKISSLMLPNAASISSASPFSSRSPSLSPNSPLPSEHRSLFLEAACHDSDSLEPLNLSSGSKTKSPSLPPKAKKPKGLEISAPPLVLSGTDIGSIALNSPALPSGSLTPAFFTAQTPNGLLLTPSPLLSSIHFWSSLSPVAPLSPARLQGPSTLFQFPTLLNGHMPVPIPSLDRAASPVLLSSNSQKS
The essentials:
as §1

The next assay concerns the target T7, FEV (Homo sapiens, UniProt Q99581 1-238).
T7 sequence: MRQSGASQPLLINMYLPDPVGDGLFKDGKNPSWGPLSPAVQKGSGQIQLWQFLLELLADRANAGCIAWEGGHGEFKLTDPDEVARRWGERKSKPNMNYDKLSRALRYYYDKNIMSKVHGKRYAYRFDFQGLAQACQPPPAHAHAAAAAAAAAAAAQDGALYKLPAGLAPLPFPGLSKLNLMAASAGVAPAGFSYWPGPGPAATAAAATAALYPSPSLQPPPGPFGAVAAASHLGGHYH
The essentials:
as §1

For another assay, the target named is ETV5 (Homo sapiens, UniProt P41161 1-510). The essentials:
as §1

In a further assay the target is T8, SPIC (Homo sapiens, UniProt Q8N5J4 1-248).
T8 sequence: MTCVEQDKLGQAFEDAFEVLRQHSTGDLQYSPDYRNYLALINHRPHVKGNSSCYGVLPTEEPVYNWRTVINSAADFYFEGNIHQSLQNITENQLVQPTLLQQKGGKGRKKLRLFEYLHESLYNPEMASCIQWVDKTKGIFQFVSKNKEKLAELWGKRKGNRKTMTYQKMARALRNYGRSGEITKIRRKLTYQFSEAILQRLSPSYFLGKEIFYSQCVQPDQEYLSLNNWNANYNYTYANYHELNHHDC
The procedure, abridged:
as §1

Another assay concerns the target ELF4 (Homo sapiens, UniProt Q99607 1-663). The procedure, abridged: as §1
In another assay the target is T9, ELK4 (Homo sapiens, UniProt P28324-2 1-405).
T9 sequence: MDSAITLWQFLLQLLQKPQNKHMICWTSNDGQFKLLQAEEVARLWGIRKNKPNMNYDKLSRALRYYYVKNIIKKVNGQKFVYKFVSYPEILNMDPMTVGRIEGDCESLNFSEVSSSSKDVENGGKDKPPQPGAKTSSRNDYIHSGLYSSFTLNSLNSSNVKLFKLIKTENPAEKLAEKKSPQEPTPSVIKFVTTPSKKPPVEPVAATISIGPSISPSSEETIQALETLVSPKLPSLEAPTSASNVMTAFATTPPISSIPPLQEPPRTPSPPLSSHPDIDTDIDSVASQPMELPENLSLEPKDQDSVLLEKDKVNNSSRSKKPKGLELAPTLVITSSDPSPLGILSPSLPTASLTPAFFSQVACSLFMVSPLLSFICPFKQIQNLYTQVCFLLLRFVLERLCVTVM
The essentials:
as §1

In another assay the target is T10, ETV2 (Homo sapiens, UniProt O00321 1-342).
T10 sequence: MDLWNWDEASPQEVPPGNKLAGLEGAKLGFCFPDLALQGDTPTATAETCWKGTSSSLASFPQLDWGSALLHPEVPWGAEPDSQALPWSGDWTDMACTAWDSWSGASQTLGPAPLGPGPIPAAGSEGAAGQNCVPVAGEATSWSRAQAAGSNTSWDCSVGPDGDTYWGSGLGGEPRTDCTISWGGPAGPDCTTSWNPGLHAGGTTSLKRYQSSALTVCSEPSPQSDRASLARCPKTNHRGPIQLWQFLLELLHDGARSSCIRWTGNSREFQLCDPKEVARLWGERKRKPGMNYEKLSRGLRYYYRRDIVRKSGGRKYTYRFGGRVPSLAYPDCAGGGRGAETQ
The procedure, abridged:
as §1

Another assay addresses T11, ELF3 (Homo sapiens, UniProt P78545 1-371).
T11 sequence: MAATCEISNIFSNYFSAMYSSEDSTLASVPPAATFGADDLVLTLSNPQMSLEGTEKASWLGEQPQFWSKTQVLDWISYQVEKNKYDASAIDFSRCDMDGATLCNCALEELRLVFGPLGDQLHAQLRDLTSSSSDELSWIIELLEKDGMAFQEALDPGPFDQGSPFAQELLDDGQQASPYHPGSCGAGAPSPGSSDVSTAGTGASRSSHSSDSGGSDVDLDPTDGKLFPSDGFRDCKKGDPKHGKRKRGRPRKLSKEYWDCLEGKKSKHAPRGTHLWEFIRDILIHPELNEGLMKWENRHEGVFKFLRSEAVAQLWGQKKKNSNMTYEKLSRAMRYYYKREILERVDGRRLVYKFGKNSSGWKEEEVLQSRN
The procedure, abridged:
as §1

In the next assay the target is ETV1 (Homo sapiens, UniProt P50549 1-477). The procedure, abridged:
as §1

Sequence of SPIB (Q01892 whole entry): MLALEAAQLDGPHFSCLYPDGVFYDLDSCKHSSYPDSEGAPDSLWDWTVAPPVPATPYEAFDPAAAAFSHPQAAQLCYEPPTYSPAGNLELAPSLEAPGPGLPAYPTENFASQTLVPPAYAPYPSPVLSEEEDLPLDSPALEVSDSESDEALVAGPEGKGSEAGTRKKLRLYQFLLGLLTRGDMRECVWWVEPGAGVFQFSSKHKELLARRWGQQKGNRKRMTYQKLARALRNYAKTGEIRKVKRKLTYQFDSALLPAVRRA
Sequence of ETV5 (P41161 whole entry): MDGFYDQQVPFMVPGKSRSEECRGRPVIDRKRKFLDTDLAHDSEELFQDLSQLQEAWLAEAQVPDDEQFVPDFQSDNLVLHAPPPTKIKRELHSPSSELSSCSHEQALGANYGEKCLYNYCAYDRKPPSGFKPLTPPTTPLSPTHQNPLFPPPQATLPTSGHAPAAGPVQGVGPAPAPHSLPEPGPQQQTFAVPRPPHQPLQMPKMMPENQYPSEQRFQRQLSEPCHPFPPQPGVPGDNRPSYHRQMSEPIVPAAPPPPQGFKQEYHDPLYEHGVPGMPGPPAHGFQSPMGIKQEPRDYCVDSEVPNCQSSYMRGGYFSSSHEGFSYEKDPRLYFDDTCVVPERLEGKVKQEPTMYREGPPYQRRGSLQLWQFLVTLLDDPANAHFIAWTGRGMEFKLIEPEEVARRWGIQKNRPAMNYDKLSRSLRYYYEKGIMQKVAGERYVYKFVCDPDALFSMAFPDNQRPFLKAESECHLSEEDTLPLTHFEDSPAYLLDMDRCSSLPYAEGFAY
Sequence of ELF1 (P32519 whole entry): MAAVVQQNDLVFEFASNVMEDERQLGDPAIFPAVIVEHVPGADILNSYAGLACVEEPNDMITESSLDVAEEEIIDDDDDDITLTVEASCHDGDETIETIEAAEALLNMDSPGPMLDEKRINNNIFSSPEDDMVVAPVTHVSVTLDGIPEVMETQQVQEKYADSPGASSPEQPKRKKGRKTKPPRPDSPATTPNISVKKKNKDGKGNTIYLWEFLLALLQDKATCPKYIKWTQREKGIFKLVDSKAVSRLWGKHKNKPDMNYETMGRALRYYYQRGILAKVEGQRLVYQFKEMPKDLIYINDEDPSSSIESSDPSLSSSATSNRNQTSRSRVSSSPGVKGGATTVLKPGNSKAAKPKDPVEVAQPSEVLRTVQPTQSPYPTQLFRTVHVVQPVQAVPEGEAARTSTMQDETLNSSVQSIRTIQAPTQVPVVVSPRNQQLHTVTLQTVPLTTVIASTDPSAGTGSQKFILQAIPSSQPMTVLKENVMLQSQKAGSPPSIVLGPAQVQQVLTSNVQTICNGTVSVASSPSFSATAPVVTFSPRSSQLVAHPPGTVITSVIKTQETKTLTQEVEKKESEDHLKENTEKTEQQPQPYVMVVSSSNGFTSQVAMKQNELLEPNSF
Sequence of ETV1 (P50549 whole entry): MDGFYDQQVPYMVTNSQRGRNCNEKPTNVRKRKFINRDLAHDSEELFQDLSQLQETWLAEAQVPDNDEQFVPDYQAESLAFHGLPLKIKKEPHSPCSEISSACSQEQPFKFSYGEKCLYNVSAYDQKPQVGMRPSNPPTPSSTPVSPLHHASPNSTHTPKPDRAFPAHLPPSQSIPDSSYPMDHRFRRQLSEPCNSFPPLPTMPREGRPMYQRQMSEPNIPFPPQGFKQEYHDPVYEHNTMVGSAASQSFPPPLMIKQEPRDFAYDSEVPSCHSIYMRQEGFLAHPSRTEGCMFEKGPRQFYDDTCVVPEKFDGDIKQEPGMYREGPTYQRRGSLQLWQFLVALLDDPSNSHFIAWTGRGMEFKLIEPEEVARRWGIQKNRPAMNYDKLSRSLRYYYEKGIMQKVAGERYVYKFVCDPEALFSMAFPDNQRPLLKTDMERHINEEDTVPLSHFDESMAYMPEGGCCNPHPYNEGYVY
Sequence of ELF4 (Q99607 whole entry): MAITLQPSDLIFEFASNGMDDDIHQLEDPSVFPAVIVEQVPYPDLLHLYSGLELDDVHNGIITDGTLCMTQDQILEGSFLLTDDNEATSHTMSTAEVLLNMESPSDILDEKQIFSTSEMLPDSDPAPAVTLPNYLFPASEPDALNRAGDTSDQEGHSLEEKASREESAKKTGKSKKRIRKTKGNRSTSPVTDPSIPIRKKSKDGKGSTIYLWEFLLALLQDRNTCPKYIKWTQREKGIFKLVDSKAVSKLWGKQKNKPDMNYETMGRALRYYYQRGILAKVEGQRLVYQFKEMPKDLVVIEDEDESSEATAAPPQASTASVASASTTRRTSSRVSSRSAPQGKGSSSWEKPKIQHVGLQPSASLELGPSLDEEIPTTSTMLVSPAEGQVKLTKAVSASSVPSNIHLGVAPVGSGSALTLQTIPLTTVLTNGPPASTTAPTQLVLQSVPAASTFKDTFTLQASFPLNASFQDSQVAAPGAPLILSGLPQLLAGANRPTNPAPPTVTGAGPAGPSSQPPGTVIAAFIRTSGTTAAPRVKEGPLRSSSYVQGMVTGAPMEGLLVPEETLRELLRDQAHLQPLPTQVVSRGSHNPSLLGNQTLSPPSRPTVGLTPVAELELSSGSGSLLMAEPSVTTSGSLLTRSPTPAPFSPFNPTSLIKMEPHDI

With TCCGCG, the binding signal is 1.25 fold enrichment (6-mer frequency, TF over GST control) in the assay with FLI1; 1.27 fold enrichment (6-mer frequency, TF over GST control) with ELK1; 1.03 fold enrichment (6-mer frequency, TF over GST control) with GABPA; 1.41 fold enrichment (6-mer frequency, TF over GST control) with ERG; 1.2 fold enrichment (6-mer frequency, TF over GST control) in the assay with ELF1; 1.23 fold enrichment (6-mer frequency, TF over GST control) in the assay with EHF. Also, the binding signal in the assay with SPI1 was 1.3 fold enrichment (6-mer frequency, TF over GST control); with SPIB, 1.36 fold enrichment (6-mer frequency, TF over GST control); with ELK3, 1.14 fold enrichment (6-mer frequency, TF over GST control); with FEV, 1.2 fold enrichment (6-mer frequency, TF over GST control); in the assay with ETV5, 1.33 fold enrichment (6-mer frequency, TF over GST control); with SPIC it was 1.18 fold enrichment (6-mer frequency, TF over GST control). The binding signal was 1.23 fold enrichment (6-mer frequency, TF over GST control) in the assay with ELF4; 1.32 fold enrichment (6-mer frequency, TF over GST control) with ELK4; 1.32 fold enrichment (6-mer frequency, TF over GST control) in the assay with ETV2; 1.08 fold enrichment (6-mer frequency, TF over GST control) with ELF3; 1.33 fold enrichment (6-mer frequency, TF over GST control) with ETV1.
